Most compounds without a hit are left out; they make up all but 4.5% or so of the library.
EBNA-1 inh: EBNA-1 DNA-binding inhibitors, primary screen, biochemical, fluorescence polarization; inhibition, % at 14.8 µM; hit rate 0.34% among 300,000; AID 1950, 2009; in the data active = inhibition above about 28%
TPT1 inhibitor: Candida albicans TPT1 enzyme inhibitors, primary screen, biochemical, fluorescence polarization; recombinant caTPT1, FP RNA substrate dephosphorylation; AID 1962, 2009; tRNA 2'-phosphotransferase TPT1 (Candida albicans SC5314); inhibition, % at 5 µM; hit rate 0.81% among 300,000;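 active = inhibition above the mean of all tested compounds plus 3 SD, set per screening campaign, cut at about 24% in these data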;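 note: plate controls were DMSO alone for no effect and ferristatin control at 100 nM for full effect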
NR3A LBD binder: binders of NR3A ligand-binding domain, primary screen, biophysical, differential scanning fluorimetry, uHTS; Glutamate receptor ionotropic, NMDA 3A (GRIN3A) ligand-binding domain; NR3A LBD differential scanning fluorimetry, Tm shift; 0% = protein alone, 100% = glycine-bound protein; Tm shift relative to glycine control, % at 25 µM; hit rate 2.5% among 340,000; AID 1259313, 2017;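 active = melting temperature shift of at least 10% of the positive control shift, at one fixed dose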
Rpn11 inh: Rpn11 (PSMD14) deubiquitinase inhibitors, primary screen, biochemical, fluorescence polarization, uHTS. hit rate 0.59% among 360,000. inhibition, % at 20 µM. human 26S proteasome, Ub4-pepOG fluorescence polarization; 20S core pre-blocked with epoxomicin. AID 588493, 2011;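 active = inhibition at 20 µM, scaled to each plate's controls, above about 33%, limit read from the data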
dFosB act: activators of delta FosB homodimer, primary screen, biochemical, fluorescence polarization, TAMRA-CDK5 oligo, single point; Protein FosB (Mus musculus), P13346; purified delta FosB; percent of positive-control signal above neutral wells; activation, % at 25 µM; hit rate 0.99% among 340,000; AID 493131, 2011;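 active = mean activation above about 17%, with every replicate also reaching it, limit read from the data, passing the limit was not always enough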
ZTA DNA inh: blocks Epstein-Barr virus ZTA, an EBNA-1 counter-screen; ZTA-DNA binding, fluorescence polarization; inhibition, % at 11 µM; hit rate 0.15% among 320,000; AID 2234; in the data active = inhibition above about 33%
Target sequence (P03206 whole entry, looked up): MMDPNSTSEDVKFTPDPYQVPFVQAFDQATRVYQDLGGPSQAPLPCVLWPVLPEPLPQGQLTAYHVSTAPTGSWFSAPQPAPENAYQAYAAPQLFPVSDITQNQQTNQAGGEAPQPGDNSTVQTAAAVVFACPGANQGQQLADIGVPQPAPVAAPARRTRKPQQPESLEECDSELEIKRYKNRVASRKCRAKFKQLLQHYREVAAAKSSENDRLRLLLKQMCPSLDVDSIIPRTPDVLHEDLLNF
* marks the source's active call; other numbers are inactive results; / = no result shown.

SMILES	EBNA-1 inh	TPT1 inhibitor	NR3A LBD binder	Rpn11 inh	dFosB act	ZTA DNA inh
O=C(CCNC(=O)c1ccccc1Cl)NCC(c1ccco1)N1CCCC1 (stereo unspecified)	-2	2	-2	-4	6	-15
O=C(Nc1ccsn1)c1ccc(Cl)cc1Cl	-1	-2	10*	8	-3	-3
COc1cccc(-c2ccc(C#N)c(SCC(=O)NCCc3cccc(Cl)c3)n2)c1	20	2	-11	11	-8	-4
O=c1[nH]c(CN2CCCCC2)ccc1O	/	/	/	-20	/	/
Cc1ccc(NC(=S)NC2CCN(Cc3ccccc3)CC2)cc1	-2	-3	-7	-1	-6	12
O=C1CCCc2[nH]c3cccc(/C(=C/c4ccccc4)c4ccccc4)c3c21	-2	-2	-8	-2	-1	3
CCCCNC(=O)[C@@H]1CSC2c3ccccc3C(=O)N21 (stereo partly specified)	/	/	0	-4	-3	/
COc1ccc(C(=O)CC(=O)C(=O)Nc2ccc(Cl)cc2)cc1	-9	-1	1	-6	-6	5
CCCCOc1ccc(OCCCC)c2c1NC1(N2)C(=O)N(C(C)=O)c2ccccc21	-6	0	13*	38	3	-19
COc1ccccc1NC(=O)Nc1ccc(NC(=O)c2ccccc2O)cc1	-5	0	32*	2	-6	4
CCOCCCNC(=O)c1cccc(OC2CCN(S(C)(=O)=O)CC2)c1	-6	3	3	-10	-3	2
c1ccc(C(c2ccccc2)c2noc(CN3CCC(c4ccncc4)CC3)n2)cc1	-8	0	-1	1	-8	-6
CCCc1nc2ccccc2c(C(=O)OCC(=O)Nc2ccc(S(=O)(=O)N3CCOCC3)cc2)c1CC	2	5	18*	12	-6	-3
O=C(COC(=O)CCN=C1NS(=O)(=O)c2ccccc21)NNC(=O)c1ccccc1	3	1	0	-3	3	5
CC(=O)Nc1ccc(N(CC(O)Cn2c3ccccc3c3ccccc32)S(=O)(=O)c2ccc(C)cc2)cc1 (stereo unspecified)	-14	9	22*	9	1	-8
COc1cccc(C(=O)Nc2ccc(-c3nc4ccccc4o3)c(O)c2)c1	15	6	34*	32	-4	4
CC(C)(C)c1ccc2c(c1)C(=O)c1ccccc1C2=O	-5	4	24*	0	-2	5
O=S(=O)(c1ccccc1)N1CCN(c2cc(-c3ccccc3)nc3ncnn23)CC1	7	0	0	1	7	-10
Cc1cc(C)cc(N2C(=O)CC(N3CCOCC3)C2=O)c1 (stereo unspecified)	-10	-2	11*	3	2	2
CCOc1ccc(NC(=O)c2ccc(NC(=O)c3ccc(NC(N)=O)cc3)cc2)cc1	/	/	27*	106*	/	/
O=C(N/N=C/c1ccc(Br)s1)Nc1ccccc1	8	-3	20*	4	1	-14
CCOc1ccc(S(=O)(=O)N2CCOCC2)cc1NC(=O)CSCC(=O)Nc1ccc(OC)cc1	/	/	0	-3	-3	/
Cc1ccc(SCC(=O)Nc2ccc(-c3nc4ccccc4[nH]3)cc2)cc1	3	4	35*	0	6	0
Cc1sc2ncnc(N/N=C/c3cccc(O)c3)c2c1C	10	2	13*	5	0	12
CC1=CC(=C(C#N)C#N)C=C(C)N1CCN1CCNCC1	-4	5	0	28	19*	11
Cc1ccc(N2C(=O)CC(N3CCN/C3=C3\CC/C(=C\c4ccccc4)C3=O)C2=O)cc1 (stereo unspecified)	-5	6	-1	3	-9	-8
CCCCN1C(=O)c2ccc(C(=O)OCC(=O)N3CCN(c4ccccc4)CC3)cc2C1=O	/	/	0	3	-1	7

Source: PubChem BioAssay
